Results on nine molecules are retold here after PubChem BioAssay (EPA / NIEHS).

Molecules are shown by their SMILES. More than one record can exist for a structure, and the calls need not agree. Activity calls are given as the source filed them. The calls were made as follows: active = hit-call score of the fitted dose curve at least 0.9, where 1 is the maximum; inactive = score below 0.9.

Experiment [1] can be described thus: ATG_GLI_CIS: Attagene CIS-FACTORIAL HepG2 Assay for human Zinc Finger Protein GLI1 (AID 2282945). As to conditions: HepG2, Attagene cis-factorial reporter mRNA, GLI element; actives raise or lower the signal. The gist of the method: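 Bidirectional curve fits relative to DMSO, using reporter mRNA levels from RT-PCR plus capillary electrophoresis. Cells were HepG2 transiently carrying cis-regulated reporter constructs, harvested 24 h after dosing.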

Experiment [2] deals with Bile acid receptor (Homo sapiens) (UniProt Q96RI1). The experiment can be described thus: ATG_IR1_CIS: Attagene CIS-FACTORIAL HepG2 Assay for human Nuclear Receptor Subfamily 1 Group H Member 4 (NR1H4), IR1 submotif (AID 2282946). As to conditions: IR1 reporter transcription, actives raise or lower the signal. The gist of the method: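 HepG2 cells transiently transfected with multiplexed cis-element reporter units read endogenous transcription factor activity. After 24 h compound exposure, reporter mRNA was quantified by RT-PCR, fluorescent labelling, HpaI digestion and capillary electrophoresis; bidirectional fitting versus DMSO baseline.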

The nature of experiment [3]: ATG_ISRE_CIS: Attagene CIS-FACTORIAL HepG2 Assay for human Interferon Regulatory Factor 1 (IRF1) binding to an Interferon-Stimulated Response Element (ISRE) (AID 2282948). As to conditions: HepG2 ISRE cis-reporter (Attagene), mRNA transcription readout; actives raise or lower the signal. The gist of the method: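 Endogenous transcription factor activity read as reporter transcript abundance via RT-PCR and capillary electrophoresis. HepG2 cells transiently transfected, 24 h chemical exposure. Gain or loss fitted against DMSO baseline.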

Experiment [4] is described as follows: ATG_M_32_CIS: Attagene CIS-FACTORIAL HepG2 Assay for M32 Transcription Factor (Internal Marker) (AID 2282949).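 Also: background control marker of the multiplexed CIS panel rather than a real target.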 Conditions: HepG2 Attagene cis-factorial M32 reporter, mRNA; actives raise or lower the signal. Summed up:
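HepG2 human liver cells transiently transfected with cis-promoter-driven multiple reporter transcription units, dosed 24 h. Reporter mRNA quantified by RT-PCR, FAM-labelled primer extension, HpaI digest and capillary electrophoresis; bidirectional fit versus DMSO baseline.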

Experiment [5] in a line: ATG_M_06_CIS: Attagene CIS-FACTORIAL HepG2 Assay for M06 Transcription Factor (Internal Marker) (AID 2282950). As to conditions: HepG2 Attagene CIS-FACTORIAL M06 internal marker reporter; actives raise or lower the signal. The gist of the method: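 Terse: HepG2, transient MRTU transfection (FuGene 6), 24 h dosing; total RNA, oligo(dT) RT, PCR, FAM label, HpaI cut, capillary electrophoresis; bidirectional fit vs DMSO baseline; background-control endpoint.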

The target of experiment [6] is Hypoxia-inducible factor 1-alpha (Homo sapiens) (UniProt Q16665). The experiment can be described thus: ATG_HIF1a_CIS: Attagene CIS-FACTORIAL HepG2 Assay for human Hypoxia Inducible Factor 1 (HIF1A) (AID 2282951). As to conditions: HepG2 Attagene cis-factorial HIF1a reporter transcription; actives raise or lower the signal. The gist of the method:
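HepG2 cells transiently transfected with multiplexed cis-promoter reporter units; reporter mRNA read 24 h after dosing by RT-PCR, 6-FAM primer-extension labelling, HpaI digestion and capillary electrophoresis. Bidirectional fit versus DMSO baseline.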

The target in experiment [7] is Hepatocyte nuclear factor 6 (Homo sapiens) (UniProt Q9UBC0). In words: ATG_HNF6_CIS: Attagene CIS-FACTORIAL HepG2 Assay for human Hepatocyte Nuclear Factor 6 (HNF6) (AID 2282952). As to conditions: HepG2 Attagene cis-factorial HNF6 reporter transcription; actives raise or lower the signal. The gist of the method: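 Endogenous transcription factor activity in human HepG2 liver cells was captured through cis-regulated reporter constructs. After 24 h treatment, reporter mRNA was measured by RT-PCR with capillary electrophoresis, and activity was fitted in both directions relative to DMSO.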

Experiment [8] can be described thus: ATG_MRE_CIS: Attagene CIS-FACTORIAL HepG2 Assay for human Metal Responsive Element (MRE) (AID 2282954). Conditions: HepG2 MRE cis-reporter transcription, Attagene multiplex; actives raise or lower the signal. Summed up:
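Endogenous MRE-dependent transcription read as reporter mRNA in transiently transfected human HepG2 cells at 24 h. RNA reverse-transcribed, PCR-amplified, labelled and resolved by capillary electrophoresis; gain or loss relative to DMSO.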

Experiment [9] concerns the target Heat shock factor protein 1 (Homo sapiens) (UniProt Q00613). The experiment can be described thus: ATG_HSE_CIS: Attagene CIS-FACTORIAL HepG2 Assay for human Heat Shock Transcription Factor 1 (HSE) (AID 2282953). Conditions: HepG2 HSE cis-reporter, Attagene RNA transcription; actives raise or lower the signal. Summed up:
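Read-out: fluorescence of reporter-specific RT-PCR fragments separated by capillary electrophoresis. HepG2 carrying transfected cis-element reporter units; 24 h dosing; activity fitted in both directions relative to DMSO baseline.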

The nature of experiment [10]: ATG_GRE_CIS: Attagene CIS-FACTORIAL HepG2 Assay for human Glucocorticoid Response Elements (GRE) (AID 2282947). Conditions: HepG2 GRE cis-reporter, Attagene multiplex mRNA; actives raise or lower the signal. The gist of the method:
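Reporter transcripts read by RT-PCR with capillary electrophoresis fluorescence after a 24 h chemical exposure of HepG2 cells transiently transfected with multiple cis-element reporter units. Gain or loss fitted against DMSO.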

Hepatocyte nuclear factor 6 (Homo sapiens), sequence (Q9UBC0 whole entry, looked up): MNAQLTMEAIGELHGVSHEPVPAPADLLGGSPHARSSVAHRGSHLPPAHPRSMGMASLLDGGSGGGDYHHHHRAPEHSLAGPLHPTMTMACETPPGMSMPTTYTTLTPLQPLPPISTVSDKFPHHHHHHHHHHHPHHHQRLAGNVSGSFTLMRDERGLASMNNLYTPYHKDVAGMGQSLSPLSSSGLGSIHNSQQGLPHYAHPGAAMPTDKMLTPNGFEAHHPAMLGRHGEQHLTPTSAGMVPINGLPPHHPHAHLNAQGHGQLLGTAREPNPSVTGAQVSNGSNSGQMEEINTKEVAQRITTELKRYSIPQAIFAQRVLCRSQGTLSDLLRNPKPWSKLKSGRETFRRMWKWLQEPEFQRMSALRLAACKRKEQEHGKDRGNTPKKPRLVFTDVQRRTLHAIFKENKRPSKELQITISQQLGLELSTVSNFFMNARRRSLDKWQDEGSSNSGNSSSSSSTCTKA
Hypoxia-inducible factor 1-alpha (Homo sapiens), sequence (Q16665 whole entry, looked up): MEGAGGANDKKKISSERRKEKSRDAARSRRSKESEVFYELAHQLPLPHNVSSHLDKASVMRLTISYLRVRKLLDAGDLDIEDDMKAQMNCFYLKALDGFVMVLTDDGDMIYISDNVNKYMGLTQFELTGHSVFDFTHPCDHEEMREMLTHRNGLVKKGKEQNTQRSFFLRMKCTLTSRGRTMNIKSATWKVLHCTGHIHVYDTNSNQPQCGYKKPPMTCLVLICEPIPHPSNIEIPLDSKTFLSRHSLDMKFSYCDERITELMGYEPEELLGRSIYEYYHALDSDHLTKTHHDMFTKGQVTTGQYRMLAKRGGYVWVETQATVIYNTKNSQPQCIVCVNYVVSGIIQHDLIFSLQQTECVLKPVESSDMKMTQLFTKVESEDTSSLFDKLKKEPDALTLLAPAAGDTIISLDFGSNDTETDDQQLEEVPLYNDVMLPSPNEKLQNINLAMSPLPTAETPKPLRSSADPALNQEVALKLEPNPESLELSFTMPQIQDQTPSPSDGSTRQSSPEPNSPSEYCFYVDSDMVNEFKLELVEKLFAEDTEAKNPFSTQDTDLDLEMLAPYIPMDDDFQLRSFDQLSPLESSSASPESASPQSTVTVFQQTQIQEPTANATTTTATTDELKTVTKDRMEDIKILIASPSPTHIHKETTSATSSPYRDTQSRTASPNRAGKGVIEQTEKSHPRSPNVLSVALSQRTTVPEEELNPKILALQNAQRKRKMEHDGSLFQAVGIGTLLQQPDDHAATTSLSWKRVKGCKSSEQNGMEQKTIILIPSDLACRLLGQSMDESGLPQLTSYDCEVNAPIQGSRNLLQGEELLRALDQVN
Heat shock factor protein 1 (Homo sapiens), sequence (Q00613 whole entry, looked up, the tested form may be a part): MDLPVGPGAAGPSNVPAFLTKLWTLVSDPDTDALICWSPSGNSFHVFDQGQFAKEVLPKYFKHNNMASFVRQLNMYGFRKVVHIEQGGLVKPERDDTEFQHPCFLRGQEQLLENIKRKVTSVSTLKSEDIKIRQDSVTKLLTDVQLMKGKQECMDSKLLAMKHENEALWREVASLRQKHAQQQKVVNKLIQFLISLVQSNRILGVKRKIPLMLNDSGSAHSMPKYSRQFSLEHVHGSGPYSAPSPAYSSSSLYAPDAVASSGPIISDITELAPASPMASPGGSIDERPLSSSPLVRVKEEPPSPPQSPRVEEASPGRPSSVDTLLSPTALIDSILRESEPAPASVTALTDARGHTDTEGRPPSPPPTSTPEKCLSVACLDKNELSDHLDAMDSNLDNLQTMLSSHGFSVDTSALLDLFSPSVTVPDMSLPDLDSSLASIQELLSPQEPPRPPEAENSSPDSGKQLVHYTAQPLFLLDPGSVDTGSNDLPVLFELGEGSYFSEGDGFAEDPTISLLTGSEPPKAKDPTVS
Bile acid receptor (Homo sapiens), sequence (Q96RI1 whole entry, looked up): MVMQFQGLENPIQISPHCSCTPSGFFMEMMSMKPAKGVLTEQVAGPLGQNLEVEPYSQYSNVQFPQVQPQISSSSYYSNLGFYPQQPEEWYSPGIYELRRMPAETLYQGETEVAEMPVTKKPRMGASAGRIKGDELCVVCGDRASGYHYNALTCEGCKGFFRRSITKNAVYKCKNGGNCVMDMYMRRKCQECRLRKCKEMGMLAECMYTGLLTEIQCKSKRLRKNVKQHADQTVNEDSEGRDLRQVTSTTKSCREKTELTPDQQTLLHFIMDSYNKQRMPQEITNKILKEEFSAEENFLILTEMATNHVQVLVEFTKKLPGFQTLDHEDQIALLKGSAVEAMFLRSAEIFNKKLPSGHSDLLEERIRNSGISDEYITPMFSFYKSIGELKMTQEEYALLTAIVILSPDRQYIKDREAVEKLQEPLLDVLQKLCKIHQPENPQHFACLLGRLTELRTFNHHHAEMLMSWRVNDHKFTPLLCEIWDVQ

Take `Cc1ccc([N+](=O)[O-])cc1C`: the call in experiment [1], in [2], in experiment [3], in [4], in experiment [5] and in [6] was inactive. The molecule was classed as inactive in experiment [7] and in experiment [8].
Regarding `Nc1ccc2ccccc2c1`, the call in experiment [1], in experiment [3], in experiment [4], in experiment [5], in experiment [6] and in experiment [7] was inactive. Moreover, the molecule was called inactive in experiment [9] and in experiment [8].
Turning to `CCC(C)(C)c1ccc(O)cc1`, the call in [1], in [10], in [3], in experiment [4], in experiment [5] and in experiment [7] was inactive. The call in experiment [9] and in experiment [8] was inactive. Further, the AC50 in [2] is 33.4 µM (active).
In the case of `CC(Cc1ccc(OCC(=O)O)cc1)NCC(O)c1csc(C(F)(F)F)n1` (stereo not given), the molecule was classed as inactive in experiment [1], in experiment [10], in experiment [3], in experiment [4], in experiment [5] and in [6]. For the same molecule, the molecule was called inactive in [7], in experiment [9] and in [8].
For the molecule `CCOP(=S)(Oc1ccc([N+](=O)[O-])cc1)c1ccccc1` (stereo not given), the outcome in [1], in experiment [3], in [4], in experiment [5], in [6] and in experiment [7] was inactive. Further, the result in experiment [8] was inactive.
Turning to `CC(Cl)(Cl)C(=O)O`, the molecule was called inactive in [1], in [10], in experiment [3], in experiment [4], in experiment [5] and in experiment [6]. Further, the result in experiment [7], in experiment [9] and in [8] was inactive.
Take `CCCCOCCOP(=O)(OCCOCCCC)OCCOCCCC`: the outcome in [1], in experiment [10], in experiment [3], in [4], in experiment [5] and in experiment [7] was inactive. Besides, the outcome in [9] and in experiment [8] was inactive. The AC50 in [3] is 24.7 µM (active).
Regarding `CCCN(CCC)c1c([N+](=O)[O-])cc(C(C)C)cc1[N+](=O)[O-]`, the molecule was classed as inactive in experiment [1], in experiment [3], in [4], in [5], in experiment [6] and in [7]. Besides, the molecule was called inactive in experiment [9] and in [8].
For the molecule `CCCCN(CCCC)SN(C)C(=O)Oc1cccc2c1OC(C)(C)C2`, the molecule was called inactive in [1], in experiment [10], in experiment [3], in experiment [4], in experiment [5] and in experiment [6]. The result in [7] and in experiment [8] was inactive.
